Laboratory results as given in PubChem BioAssay (NCATS).
Inconclusive results are not listed. Calls of active or inactive are those of the source. Calls come from the whole dose curve; as a rule, active = well fitted curve in the direction sought with a large enough effect; inconclusive = small, poorly fitted or top-dose-only effect, or another doubt; inactive = no such curve, though single readings can be large; an effect the other way counts as inactive or inconclusive.

What was measured:
[1] = biological target: Glutathione peroxidase 1 (Homo sapiens) (UniProt P07203); assay: Primary qHTS Assay for Inhibitors of Recombinant Selenoprotein Glutathione Peroxidase 1 (GPX1) (AID 1845191); note: nearly all actives have a fitted effect of over 65% in size; for activity, negative = inhibition: % is set by controls: 0 for no effect and ±100 for the full control effect
Method in brief: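 NADPH consumption tracked by fluorescence at 340/450 nm between t=0 and t=15 min, room temperature. Final mix: 10 nM GPX1, 100 nM glutathione reductase, 1 mM GSH, 0.5 mM NADPH, 0.5 mM cumene hydroperoxide, 0.01% BSA; 30 min compound–enzyme preincubation.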

[2] = biological target: Phospholipid hydroperoxide glutathione peroxidase GPX4 (Homo sapiens) (UniProt P36969); assay: Primary qHTS Assay for Inhibitors of Recombinant Selenoprotein Glutathione Peroxidase 4 (GPX4) (AID 1845192); note: nearly all actives have a fitted effect of over 65% in size; for activity change, negative = inhibition: series mostly up to about 50 µM; % is set by controls: 0 for no effect and ±100 for the full control effect
Method in brief: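 NADPH consumption followed by fluorescence at 340/450 nm, t=0 and after 15 min at room temperature. Reaction started with cumene hydroperoxide (0.5 mM final) after 30 min compound–GPX4 preincubation; final 200 nM GPX4, 100 nM GR, 1 mM GSH, 0.5 mM NADPH.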

[3] = biological target: Luciferin 4-monooxygenase (Photinus pyralis) (UniProt P08659); assay: Primary firefly luciferase (FLuc) qHTS assay for identification of artifact compounds. (AID 1845220); note: nearly all actives have a fitted effect of over 60% in size;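 for activity change, negative = inhibition: series mostly up to about 54 µM; plate controls were DMSO vehicle for no effect and no enzyme for full effect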
Method in brief: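 FLuc 10 nM; luciferin 10 uM; ATP 10 uM; Tris-acetate pH 7.6, Mg-acetate 10 mM; 15 min RT preincubation; 5 min reaction; luminescence.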

[4] = Primary fluorescence-based thiol-reactive (MSTI) qHTS assay for identification of artifact compounds. (AID 1845221); note: nearly all actives have a fitted effect of over 65% in size; note: potency is the fitted concentration of half-maximal effect;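 for activity change, negative = thiol reactive: series mostly up to about 54 µM; thiol-reactive compounds lower the probe fluorescence signal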
Method in brief: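 Reactivity toward the thiol probe MSTI (4 uM) is scored by fluorescence at Ex/Em 525/598 nm after 1 h at room temperature. Acetyl-MSTI and MSTI define the activity scale.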

[5] = tested on: Nanoluciferase (engineered Oplophorus gracilirostris luciferase); assay: Primary Nanoluciferase (NLuc) qHTS assay for identification of artifact compounds. (AID 1845222);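 note: NLuc secreted into diluted conditioned medium of S16 cells; series mostly up to about 54 µM; 0% = DMSO and -100% = no enzyme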
Method in brief: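 NLuc from S16 cell medium (1:55) plus test compounds, 15 min, room temperature. Luminescence after Nano-Glo (1:100) addition, 5 min.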

[6] = Primary redox qHTS assay for identification of artifact compounds. (AID 1845223);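 note: 0% = DMSO and 100% = reference compound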
Method in brief: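 Redox-cycling detection via DTT (250 uM final) oxidation coupled to Amplex Red (25 uM)/HRP (250 mU/mL) in HBSS. 15 min preincubation plus 30 min after DTT, room temperature. Ex/Em 525/598 nm; 4-parameter Hill fit against DMSO and 10 uM DA3003.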

Sequence of Glutathione peroxidase 1 (Homo sapiens) (P07203 whole entry, looked up): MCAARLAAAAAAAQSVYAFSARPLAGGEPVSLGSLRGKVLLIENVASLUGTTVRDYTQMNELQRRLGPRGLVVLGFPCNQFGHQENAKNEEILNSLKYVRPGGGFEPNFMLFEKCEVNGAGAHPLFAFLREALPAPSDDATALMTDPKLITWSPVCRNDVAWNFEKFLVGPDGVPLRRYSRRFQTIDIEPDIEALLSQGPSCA
Sequence of Phospholipid hydroperoxide glutathione peroxidase GPX4 (Homo sapiens) (P36969 whole entry, looked up): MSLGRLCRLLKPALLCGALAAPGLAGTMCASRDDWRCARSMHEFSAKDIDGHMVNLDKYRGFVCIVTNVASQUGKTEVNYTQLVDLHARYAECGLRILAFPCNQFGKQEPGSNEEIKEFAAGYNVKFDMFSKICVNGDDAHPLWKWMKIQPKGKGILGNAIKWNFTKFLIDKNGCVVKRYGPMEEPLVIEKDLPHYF

C=C(C)C(=O)OC1C(OC(C)=O)/C(C=O)=C\CC/C(CO)=C/C2OC(=O)C(=C)C21 (configuration not stated)
inactive: Potency [1] | Potency [2] | Potency [3] | Potency [4] | Potency [5] | Potency [6]

C/C=C(/COC(=O)/C(C)=C/C)C(=O)OC(CC)c1ccc(OC)c(OC)c1 (configuration not stated)
inactive: Potency [1] | Potency [2] | Potency [3] | Potency [4] | Potency [5] | Potency [6]

C=C1CC[C@@H]2[C@](C)(CO[C@@H]3O[C@H](CO)[C@@H](O)[C@H](O)[C@H]3O)[C@H](O)CC[C@@]2(C)[C@@H]1C/C=C1/C(=O)OC[C@H]1O
active: Potency [4] 13 µM
inactive: Potency [1] | Potency [2] | Potency [3] | Potency [5] | Potency [6]

CC(=O)C1=C(C)N(c2cccc(C(F)(F)F)c2)C(=O)N[C@H]1c1ccc(C#N)nc1
inactive: Potency [1] | Potency [2] | activity change, negative = inhibition [3] -8.43% [at 11.6 µM] | activity change, negative = thiol reactive [4] 33.4% [at 11.5 µM] | activity, negative = inhibition [5] -1.73% [at 11.6 µM] | redox activity (% of DA3003) [6] -3.41% [at 11.5 µM]

O=S(=O)(c1ccccc1)c1cnc2c(N3CCNCC3)cccc2c1
inactive: Potency [1] | Potency [2] | Potency [3] | Potency [4] | Potency [5] | Potency [6]

CC(=O)O[C@@H]1c2c3c(cc(O)c2C(=O)O[C@@H]1C)O[C@@]1(C)[C@@H](O)C[C@H]2C(C)(C)C(=O)C=C[C@]2(C)[C@@H]1C3
inactive: Potency [1] | Potency [2] | Potency [3] | Potency [4] | Potency [5] | Potency [6]

COc1cc2c(cc1OC)CC(=O)N(CCCNC[C@H]1Cc3cc(OC)c(OC)cc31)CC2
inactive: Potency [1] | Potency [2] | Potency [3] | Potency [4] | Potency [5] | Potency [6]

CC1(C)CC(NC(=O)C(=O)Nc2ccc(Br)cc2)CC(C)(C)N1
inactive: Potency [1] | Potency [2] | Potency [3] | Potency [4] | Potency [5] | Potency [6]

CC/C=C/CC1=C(CCCCC(CCC(=O)O)OC(C)=O)CCC1=O (configuration not stated)
inactive: Potency [1] | Potency [2] | Potency [3] | Potency [4] | Potency [5] | Potency [6]

COc1cc(Nc2nc3ccccc3nc2NS(=O)(=O)c2ccc(NC(=O)c3ccc(OC)c(C)c3)cc2)cc(OC)c1
active: Potency [4] 1.68 µM
inactive: Potency [1] | Potency [2] | Potency [3] | Potency [5] | Potency [6]

CCC(C)C(=O)OC1CC(O)C23C4OCC5(C(O)CC2C1(C)C(O)O4)C3C(=O)C(O)C1(C)C(O)(c2ccoc2)CC2OC251 (configuration not stated)
inactive: Potency [1] | Potency [2] | Potency [3] | Potency [4] | Potency [5] | Potency [6]

CCOc1ccc2nc(SCCN3CCOCC3)[nH]c2c1
inactive: Potency [1] | Potency [2] | Potency [3] | Potency [4] | Potency [5] | Potency [6]

CC(=O)OC1C(c2ccccc2)CCC(c2ccccc2)C1OC(C)=O (configuration not stated)
inactive: Potency [1] | Potency [2] | Potency [3] | Potency [4] | Potency [5] | Potency [6]

Cc1ccc(Cc2c(C)nc3nc(SCC(=O)NCCN4CCNCC4)nn3c2C)cc1
inactive: Potency [1] | Potency [2] | Potency [3] | Potency [4] | Potency [5] | Potency [6]

CC(C)(C)c1cc(Br)cc([C@H](CC(=O)O)NC(=O)CNC(=O)c2cc(O)cc(NC3=NCC(O)CN3)c2)c1 (some centres not stated)
inactive: Potency [1] | Potency [2] | Potency [3] | Potency [4] | Potency [5] | Potency [6]

CNCc1ccc(-c2cc(-c3nc(-c4ccc(S(=O)(=O)C(C)C)cc4)cnc3N)on2)cc1
inactive: Potency [1] | Potency [2] | Potency [3] | Potency [4] | Potency [5] | Potency [6]

CCN(CC)CCN(Cc1ccc(-c2ccc(C(F)(F)F)cc2)cc1)C(=O)Cn1c(SCc2ccc(F)cc2)nc(=O)c2c1CCC2
inactive: Potency [1] | Potency [2] | Potency [3] | Potency [4] | Potency [5] | Potency [6]

CC(C)CCC[C@@H](C)[C@H]1CC[C@H]2[C@@H]3CC(=O)[C@H]4C[C@@H](O)CC[C@]4(C)[C@H]3CC[C@]12C
inactive: Potency [1] | Potency [2] | Potency [3] | Potency [4] | Potency [5] | Potency [6]

O=C(O)[C@@H]1C[C@H]2C[C@@H](CCc3nn[nH]n3)CC[C@H]2CN1
inactive: Potency [1] | Potency [2] | Potency [3] | Potency [4] | Potency [5] | Potency [6]

CC1(C)CC[C@]2(CO[C@@H]3O[C@H](CO)[C@@H](O)[C@H](O)[C@H]3O)[C@@H](O)C[C@]3(C)C(=CCC4[C@@]5(C)CC[C@H](O[C@@H]6O[C@H](CO[C@@H]7O[C@H](CO[C@@H]8OC[C@@H](O)[C@H](O)[C@H]8O)[C@@H](O)[C@H](O)[C@H]7O)[C@@H](O)[C@H](O)[C@H]6O)C(C)(C)C5CC[C@]43C)[C@@H]2C1 (some centres not stated)
inactive: Potency [1] | Potency [2] | activity change, negative = inhibition [3] -4.11% [at 11.6 µM] | activity change, negative = thiol reactive [4] 75.4% [at 11.5 µM] | activity, negative = inhibition [5] 0.495% [at 11.6 µM] | redox activity (% of DA3003) [6] 13.8% [at 11.5 µM]

C[C@H]1Oc2cc(cnc2N)-c2c(nn(C)c2C#N)CN(C)C(=O)c2ccc(F)cc21
inactive: Potency [1] | Potency [2] | Potency [3] | Potency [4] | Potency [5] | Potency [6]

C[C@]12C[C@@H](O)[C@@H]3C[C@@]1(O[C@@H]1O[C@H](CO)[C@@H](O)[C@H](O)[C@H]1O)[C@]3(COC(=O)c1ccccc1)C(=O)O2
inactive: Potency [1] | Potency [2] | Potency [3] | Potency [5] | Potency [6]
active: Potency [4] 13 µM

C=C(CCC1=C(C)[C@H]2[C@H](CC3[C@@H]4CC=C5C[C@@H](O)C[C@@H](O)[C@]5(C)C4[C@H](O)C[C@@]32C)O1)CO[C@@H]1O[C@H](CO)[C@@H](O)[C@H](O)[C@H]1O (some centres not stated)
inactive: Potency [1] | Potency [2] | Potency [3] | Potency [4] | Potency [5] | Potency [6]

CN[C@H](C(=O)N[C@H](C(=O)N(C)[C@H](/C=C(\C)C(=O)O)C(C)C)C(C)(C)C)C(C)(C)c1ccccc1
inactive: Potency [1] | Potency [2] | Potency [3] | Potency [4] | Potency [5] | Potency [6]

FC(F)(F)c1ccc(Nc2nc(-c3c(C(F)(F)F)nc4ccccn34)cs2)cc1
inactive: Potency [1] | Potency [2] | Potency [3] | Potency [4] | Potency [5] | Potency [6]

CC1(C)C[C@H](O)C[C@@]2(C)OC(=O)C=C12
active: Potency [4] 39.8 µM
inactive: Potency [1] | Potency [2] | Potency [3] | Potency [5] | Potency [6]

CN(C)C/C=C/C(=O)Nc1cccc(C(=O)Nc2cccc(Nc3ncc(Cl)c(-c4c[nH]c5ccccc45)n3)c2)c1
inactive: Potency [1] | Potency [2] | Potency [3] | Potency [4] | Potency [5] | Potency [6]

C[C@@]1(O)[C@H](O)[C@@H](CO)O[C@H]1n1ccc(N)nc1=O
inactive: Potency [1] | Potency [2] | Potency [3] | Potency [4] | Potency [5] | Potency [6]

COc1cccc(-c2cc(NCc3ccc4c(c3)OCO4)nc(N)n2)c1
inactive: Potency [1] | Potency [2] | Potency [3] | Potency [4] | Potency [5] | Potency [6]

CC(C)(O)C1CCC(C)(C2CCC3(C)C4CCC5C(C)(C(=O)OC6OC(CO)C(O)C(O)C6O)C(O)CC(O)C56CC46CCC23C)O1 (configuration not stated)
inactive: Potency [1] | Potency [2] | Potency [3] | Potency [4] | Potency [5] | Potency [6]

CCC(COC)n1nnc2c(Nc3ccc(OC)cc3C)nc(C)cc21 (configuration not stated)
inactive: Potency [1] | Potency [2] | Potency [3] | Potency [4] | Potency [5] | Potency [6]

COC(=O)C1(C)c2[nH]c3ccccc3c2CCN1C(=O)CCl (configuration not stated)
inactive: Potency [1] | Potency [2] | Potency [3] | Potency [4] | Potency [5] | Potency [6]
